BoNT A protease: BoNT A light chain protease inhibition | multiplex microsphere protease substrate cleavage, flow cytometry | inhibition, % at 10 µM | 0.17% of 360,000 active; further: plate controls were buffer without enzyme for full effect and enzyme alone for no effect
Anthrax LF prot: anthrax lethal factor protease inhibition | multiplex microsphere protease cleavage assay, LF | 0.12% of 360,000 active | AID 588501 | P15917 | inhibition, % at 10 µM; further: plate controls were buffer without enzyme for full effect and enzyme alone for no effect
MazF activator: activators of E. coli MazEF toxin-antitoxin RNase; activation, % at 20 µM; FAM/BHQ RNA-DNA oligo cleavage fluorescence, 5 h; 0.32% of 350,000 active; P0AE70; AID 504720; in the data active means activation above about 50%
Target sequence (P0AE70 whole entry, looked up): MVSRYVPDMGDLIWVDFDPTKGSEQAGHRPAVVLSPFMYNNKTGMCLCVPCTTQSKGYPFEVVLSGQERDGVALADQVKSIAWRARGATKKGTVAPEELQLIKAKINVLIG
BoNT-F LC inh: BoNT F light chain protease inhibition; inhibition, % at 10 µM; Multiplex microsphere protease cleavage assay, flow cytometry; AID 588497; 0.22% of 360,000 active; in the data active means inhibition above about 35%, passing the limit was not always enough; inconclusive means no clear call, values can overlap the other calls; further: plate controls were buffer without enzyme for full effect and enzyme alone for no effect
Bead autofluor: compound fluorescence in toxin protease inhibitor counterscreen; compound autofluorescence counterscreen, microsphere flow cytometry; hits give high values; fluorescence intensity (no concentration beside the values); 3.1% of 360,000 active; AID 624483; in the data active means fluorescence intensity above about 16000; inconclusive means no clear call, values can overlap the other calls
* hit, by the source's call. Shown are actives, neighbours in structure and some others; about 3.6% of the full set was active somewhere. Unless noted, no stated cut-off is given here; in the data, active means inhibition above about 30%; inconclusive means no clear call, values can overlap the other calls; inactive means below that.

Results for CC1CN(C(C)C)C(=S)NC1=O (configuration not stated) ?
BoNT A protease: 0.3; Anthrax LF prot: 1.3; MazF activator: -0.7; BoNT-F LC inh: -4.6; Bead autofluor: 3728

Results for Cc1nn(-c2cc(N3CCCCC3)ccc2[N+](=O)[O-])c(=O)c2ccccc12 ?
BoNT A protease: inconclusive; Anthrax LF prot: 2.5; MazF activator: -1.0; BoNT-F LC inh: 0.2; Bead autofluor: 21077*

Results for O=C(Nc1ccc(NS(=O)(=O)c2ccccc2)cc1)c1cccnc1 ?
BoNT A protease: 0.1; Anthrax LF prot: 1.0; MazF activator: -10.4; BoNT-F LC inh: -0.4; Bead autofluor: 2484

Results for C/C(CC(O)c1ccc2ccccc2n1)=N/O (configuration not stated) ?
BoNT A protease: 0.6; Anthrax LF prot: -1.1; MazF activator: -9.2; BoNT-F LC inh: -0.3; Bead autofluor: 20613*

What do the screens show for `O=C(CCCOc1ccccc1)N1CCN(C(=O)c2ccco2)CC1`?
BoNT A protease: 0.2; Anthrax LF prot: 0.7; MazF activator: 8.9; BoNT-F LC inh: 0.3; Bead autofluor: 23020*

How did CN1C(=O)NC(=O)[C@]2(Cc3ccccc3N3CCN(c4ccccc4)CC32)C1=O (some centres not stated) do in these assays?
BoNT A protease: -2.4; Anthrax LF prot: -1.9; MazF activator: 3.6; BoNT-F LC inh: -1.1; Bead autofluor: 16912*

What do the screens show for `CCCCCCC(=O)N(O)C1CC(=O)N(c2ccc(C)cc2)C1=O` (configuration not stated)?
BoNT A protease: 30.5*; Anthrax LF prot: -53.2; MazF activator: -3.0; BoNT-F LC inh: -0.5; Bead autofluor: 2106

How did CC(C(=O)c1ccc(Cl)cc1Cl)n1cncn1 (configuration not stated) do in these assays?
BoNT A protease: 0.5; Anthrax LF prot: -3.5; MazF activator: 5.4; BoNT-F LC inh: 2.4; Bead autofluor: 4175

Results for CC(C)CCNC(=O)C(=O)NCCC1=CCCCC1 ?
BoNT A protease: -0.3; Anthrax LF prot: -0.7; MazF activator: 1.8; BoNT-F LC inh: 3.0; Bead autofluor: 2157

Results for COc1ccc(S(=O)(=O)O/N=C2\CCSc3ccc(C)cc32)cc1 ?
BoNT A protease: -7.0; Anthrax LF prot: -0.6; MazF activator: -5.5; BoNT-F LC inh: -9.4; Bead autofluor: 21946*

How did CC1CCCC(C)N1C(=O)CSc1nnc(COc2ccc(F)cc2)o1 (configuration not stated) do in these assays?
BoNT A protease: -4.1; Anthrax LF prot: -2.5; MazF activator: 1.8; BoNT-F LC inh: -9.8; Bead autofluor: 5926

How did CCN(CC)CCNc1ccnc2cc(Cl)ccc12 do in these assays?
BoNT A protease: -0.5; Anthrax LF prot: -0.5; MazF activator: 4.9; BoNT-F LC inh: -0.2; Bead autofluor: 20811*

What do the screens show for `CCOC(=O)C1=NN(N=O)C2(CC(=O)N(c3cc(C)cc(C)c3)C2=O)C1` (configuration not stated)?
BoNT A protease: -3.6; Anthrax LF prot: -1.8; MazF activator: 10.6; BoNT-F LC inh: -9.2; Bead autofluor: 24546*

Results for CCOC(=O)N1CCN(C(=O)CSCc2nc(-c3ccccc3C)oc2C)CC1 ?
BoNT A protease: -0.8; Anthrax LF prot: -4.3; MazF activator: -2.1; BoNT-F LC inh: -2.6; Bead autofluor: 16597*

How did O=C(CSc1nc2ccccc2[nH]1)NCCCn1ccnc1 do in these assays?
BoNT A protease: 0.8; Anthrax LF prot: 0.3; MazF activator: 0.3; BoNT-F LC inh: 0.6; Bead autofluor: 16490*

What do the screens show for `COC(=O)Cn1cnc2ccccc2c1=O`?
BoNT A protease: 0.5; Anthrax LF prot: 2.8; MazF activator: 2.0; BoNT-F LC inh: -2.0; Bead autofluor: 2392

What do the screens show for `C=CCNc1nnnc2c1sc1nc(N3CCOCC3)c3c(c12)CCCC3`?
BoNT A protease: 0.4; Anthrax LF prot: -5.5; MazF activator: -18.1; BoNT-F LC inh: -5.7; Bead autofluor: 4709

Results for COc1ccccc1CN(C)C(=O)c1cccc(S(=O)(=O)N2CCCc3ccccc32)c1 ?
BoNT A protease: 0.4; Anthrax LF prot: -1.9; MazF activator: 3.0; BoNT-F LC inh: -4.0; Bead autofluor: 8727

How did Cc1cc(=O)[nH]c(SC/C=C/c2ccccc2)n1 do in these assays?
BoNT A protease: -6.7; Anthrax LF prot: -5.3; MazF activator: -4.8; BoNT-F LC inh: -8.3; Bead autofluor: 17675*

How did C/C(=N\NC(=O)c1ccncc1)c1cc2ccccc2oc1=O do in these assays?
BoNT A protease: 0.0; Anthrax LF prot: 0.0; MazF activator: 4.7; BoNT-F LC inh: -1.4; Bead autofluor: 2187

What do the screens show for `CCCC(=O)Nc1c2c(nn1-c1ccc(F)cc1)CS(=O)(=O)C2`?
BoNT A protease: -2.3; Anthrax LF prot: -7.6; MazF activator: 3.0; BoNT-F LC inh: -31.6; Bead autofluor: 2958

How did COc1ccccc1C(=O)Nc1ccc2c(c1)OCO2 do in these assays?
BoNT A protease: 1.2; Anthrax LF prot: -1.0; MazF activator: 6.6; BoNT-F LC inh: -1.5; Bead autofluor: 23284*

What do the screens show for `CCOc1ccc(C(=O)N(CN2CCCC2=O)c2ccc(C)cc2)cc1`?
MazF activator: -4.2

What do the screens show for `CN(CC(=O)N1CCCC1)S(=O)(=O)c1cc(Cl)ccc1Cl`?
BoNT A protease: inconclusive; Anthrax LF prot: -0.3; MazF activator: -5.7; BoNT-F LC inh: -6.4; Bead autofluor: 22425*

What do the screens show for `O=C(/C=C/c1c(F)cccc1Cl)NCCCN1CCOCC1`?
BoNT A protease: -2.2; Anthrax LF prot: -1.4; MazF activator: 1.6; BoNT-F LC inh: -4.6; Bead autofluor: 4888

How did NNc1ccc([N+](=O)[O-])c2[nH][nH]c(=O)c12 do in these assays?
BoNT A protease: -1.4; Anthrax LF prot: -7.7; MazF activator: 0.4; BoNT-F LC inh: -10.1; Bead autofluor: 2791

Results for COCCNc1nnc(SCC(=O)c2cc(C)n(C3CC3)c2C)s1 ?
BoNT A protease: 0.0; Anthrax LF prot: 0.1; MazF activator: -1.8; BoNT-F LC inh: -4.3; Bead autofluor: 3794
